Shown are actives, neighbours in structure and some others; about 3.6% of the full set was active somewhere.
mHTT CaM bind = mutant huntingtin-calmodulin interaction inhibitors – biochemical, AlphaScreen, primary screen | P42858 | AlphaScreen His-mHTT/GST-CaM binding, luminescence | inhibition, % at 15 µM | hit rate 3.6% among 190,000;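 further: 0% = both proteins with DMSO and 100% = one protein alone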
Pf apPOL inh = Pf-apPOL inhibitors, biochemical, fluorescence | Plasmodium falciparum apicoplast DNA polymerase (apPOL) | Recombinant Pf-apPOL, molecular beacon fluorescence, 1.5 h | inhibition, % at 10 µM | hit rate 0.25% among 210,000
* = called active by the depositor; . = no result shown; + = active, no number; ! = not active in a repeat. No stated cut-off is given here; in the data, active means inhibition above about 50%; inactive means the rest.

SMILES	mHTT CaM bind	Pf apPOL inh
Cc1cc(NC(=O)c2noc3c2CC(C(C)(C)C)CC3)n(-c2ccccc2)n1 (centres undefined)	0	-2
COc1ccc(Br)cc1C(=O)Nc1cccc(-c2nc3ncccc3o2)c1	-2	1
Cc1ccccc1C(=O)N1CCN(c2ccc(-c3ccccc3C)nn2)CC1	-4	-15
O=C(Nc1cccc(OC(F)(F)F)c1)c1cn2c(n1)CCCC2	2	-4
COc1ccc(C(CCN2CCCCC2)c2c(OC)cc(OC)c3c(-c4ccccc4)cc(=O)oc23)cc1 (centres undefined)	99*	-8
Cc1noc(-c2cccc(C(F)(F)F)c2)c1C(=O)NCc1ccccc1Cl	-4	0
Cc1nc(-c2ccncc2)nc2c1CCC(=O)N2CCc1ccccn1	13	15
COc1ccc(OC)c(C2N(c3ccc(Cl)cc3)C(=O)C3CCCN32)c1 (centres undefined)	73*	-1
COc1ccccc1NC(=O)c1c(NC(=O)Cc2ccccc2)sc2c1CCC2	-2	-4
O=C1NC2(CCN(Cc3c(F)cccc3Cl)CC2)N=C1c1ccccc1	-2	3
COC(=O)c1ccc(NC(=O)C2(C)Oc3cccnc3N(C(C)C)C2=O)cc1 (centres undefined)	-5	-15
O=C(CCCn1c(=O)[nH]c2ccccc2c1=O)NCCc1ccccc1Cl	0	-3
COc1ccc2c(c1)Nc1ccccc1S2	63*	.
COc1cc(/C=C(\C#N)c2[nH]nc(N)c2C#N)cc(OC)c1OC	-5	-3
CCOC(=O)N1CCc2c(sc(N)c2C(=O)Nc2cc(OC)ccc2OC)C1	54*	-8
CCOc1ccc(N2C(=O)CC(NCc3ccc(F)cc3)C2=O)cc1 (centres undefined)	-12	-1
CN(C)c1cccc(C(=O)Nc2ccc3ncnc(N4CCCC4)c3c2)c1	76*	9
CCCn1c(C(=O)NCC2CCCO2)cc2sc(Br)cc21 (centres undefined)	60*	-4
N#C/C(=C\c1ccc(-c2ccccc2F)o1)c1nn(CCO)c(N)c1C#N	12	-1
Cc1ccc(C2=NC(C)(C)NC(c3ccccc3O)C2)cc1 (centres undefined)	100*	-3
CCC(=O)N1CCc2cc(N3CC(C(=O)Nc4ccccc4F)CC3=O)ccc21 (centres undefined)	16	-2
CC1CCc2cc(F)cc3c(O)c(C(=O)NCCN4CCOCC4)c(=O)n1c23 (centres undefined)	26	-83
O=C(Nc1ccccc1Cl)N1CCc2nc3cc(-c4ccccc4)[nH]n3c(=O)c2C1	-2	2
CC(C)C1C(=O)N(Cc2cn(CC3CCCCC3)nn2)CCS(=O)(=O)N1Cc1ccc(-c2cccc(CO)c2)cc1 (centres undefined)	55*	-9
COc1cccc2sc(Nc3nc4ccc(S(C)(=O)=O)cc4s3)nc12	-36	-252
SMILES	mHTT CaM bind	Pf apPOL inh
Cc1ccc(NC(=O)C2CCN(c3nccc(C)n3)CC2)c(Cl)c1	-13	1
Cc1cccc(CNC(=O)c2nn(C)c3c2CN(C(=O)COc2ccc(F)cc2)CC3)c1	63*	-3
COc1ccccc1C(=O)N1CCc2c(c(C(=O)NCc3ccc(Cl)cc3)nn2C)C1	80*	4
OC(COCCC12CC3CC(CC(C3)C1)C2)CN1CCN(c2ccccc2)CC1 (centres undefined)	55*	0
Cc1ccc(/C=C2\CS/C(=C\c3ccc(C)o3)C2=O)o1	100*	3
COc1ccc(C2=NN(C(=O)CN3CCOCC3)C(c3cccc(OC)c3OC)C2)cc1 (centres undefined)	6	-3
COc1cccc(-c2noc(C3CCCN3C(=O)Nc3ccc4c(c3)OCO4)n2)c1 (centres undefined)	18	3
COc1ccc(C=CC(=O)c2cc(C)ccc2O)c(OC)c1	67*	-5
O=[N+]([O-])c1cc2c(cc1C=Nc1ccc(O)cc1)OCO2	22	.
Cc1oc(C2CCN(C(=O)c3cc4ccccc4[nH]3)CC2)nc1C(=O)N(C)C	17	-3
O=C(O)CC1(CC(=O)Nc2ccc(I)cc2F)CCCCC1	.	-13
CC1(CNS(=O)(=O)c2ccc(F)c(Cl)c2)CCOCC1	0	-4
O=C(NCc1cnccn1)c1ccnc(N2CCNC(c3ccccc3)C2)c1 (centres undefined)	70*	1
O=C(O)C1Nc2cc(Cl)cc(Cl)c2C2C=CCC12 (centres undefined)	99*	-1
COc1cccc(NC(=O)N2C(=O)C(=O)c3cc(Br)ccc32)c1	73*	28
COc1cc(NC(=O)COc2ccc([N+](=O)[O-])cc2)ccc1NC(=O)c1cc2ccccc2o1	-2	-26
Cc1cc2c(N3CCCC(C(=O)NCc4cccc(Cl)c4)C3)nccc2s1 (centres undefined)	22	-5
COc1ccc(-c2nnc(NC(=O)CS(=O)(=O)c3ccc(F)cc3)o2)c(OC)c1	32	4
COc1ccc(C2=NNC(c3ccc(Br)cc3)C2)c(O)c1 (centres undefined)	47	-7
COc1c(I)cc(Cl)c2cccnc12	.	-4
Cc1c(O)ccc2c(CN3CCC(C)CC3)cc(=O)oc12	-2	-6
CN1CCc2c(sc3c2C(=O)NC(c2cc4c(cc2Cl)OCO4)N3)C1 (centres undefined)	1	5
COc1cc(Nc2nc(-c3cc(C)ccc3C)cs2)c(OC)cc1Cl	74*	-1
Cc1cc2[nH]c(C(=O)Nc3cc(F)cc(F)c3)c(CN(C)C)c2s1	-9	5
CC(=O)c1c(C)oc2c1c1c(c3ccccc32)OCN(CCC2=CCCCC2)C1	35	-7
SMILES	mHTT CaM bind	Pf apPOL inh
COc1ccccc1NC(=O)c1cnn(-c2ccccc2)c1NC(=O)c1cccc(F)c1	59*!	8
CN1CCN(C(=O)c2csc(COc3ccc(Cl)cc3)n2)CC1	-7	-2
COc1ccc(C2CC(=O)C3=C(C2)Nc2ccccc2NC3c2cc(Cl)c(O)c(OC)c2)cc1 (centres undefined)	23	-17
CN1C(=O)C2CCCCN2c2ccc(C(=O)NCCc3c[nH]c4ccccc34)cc21 (centres undefined)	34	0
Cc1ccc(C(=O)Nc2cccc(-c3nc4ncccc4o3)c2)c(Cl)c1	53*	-2
O=C1CCCC2=C1C(c1cccc(O)c1)n1nc(SCc3ccccc3F)nc1N2 (centres undefined)	6	-6
CC1CCc2onc(C(=O)Nc3cccc(C(F)(F)F)c3)c2C1 (centres undefined)	-6	-3
COc1ccc(N2CCN(Cc3cnoc3-c3ccccc3)CC2)cc1	57*	-10
Cc1cccc(C2CCCN2C(=O)c2cc(C3CC3)on2)c1 (centres undefined)	-15	-5
COc1nccnc1NS(=O)(=O)c1ccc(NC(=O)COc2cc(C)c(Cl)c(C)c2)cc1	50*	9
N#Cc1c(SCC(N)=O)sc2c(=O)[nH]c(=O)[nH]c12	-1	.
COc1ccc(Cl)cc1NC(=O)c1c(NCc2cccn2C)sc2c1CCCC2	65*	-15
Cc1cc(N2C(=O)c3ccc(C(=O)O)cc3C2=O)no1	-4	-1
O=C(C1CCN(Cc2ccccc2O)CC1)N(CCc1ccccc1)Cc1ccccc1	17	2
COc1ccc(C(=O)N2CCc3cn(C)c4cccc(c34)C2)cc1	55*	-2
O=C(Oc1ccccc1N1CCCCC1)c1ccc(Oc2cc(Cl)cc(Cl)c2)o1	.	-1
O=C(CS(=O)(=O)c1ccccc1)N1CCN(c2nc3c(Cl)cccc3s2)CC1	18	-11
Cc1ccc(-c2cn3cc(C(=O)NC(C)c4cccnc4)ccc3n2)cc1C (centres undefined)	53*	-3
O=C(NCc1ccco1)C1CCN(c2ncnc3c2nc2n3CCCCC2)CC1	-4	2
CN1CCN(c2ccc([N+](=O)[O-])c(-n3nc(-c4ccccc4)c4ccccc4c3=O)c2)CC1	55*!	-5

Screening results deposited in PubChem by University of Kansas High Throughput Screening Laboratory.
